# Laboratory results published in PubChem BioAssay (EPA / NIEHS).
# Records with an inconclusive call do not appear. The source made the active and inactive calls. How the source made its calls: active means hit-call score of the fitted dose curve at least 0.9, where 1 is the maximum; inconclusive means response in the unintended direction; inactive means score below 0.9.
# Key:
# [1] = biological target: zebrafish Estrogen Receptor (ESR1), esr1 (gene 259252) (UniProt P57717); assay: ATG_zfER1_XSP1: Attagene TRANS-FACTORIAL Multi-Species (XSP1) HepG2 Assay for zebrafish Estrogen Receptor (ESR1) (AID 2283772)
# How it was run: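 HepG2 cells were transiently transfected with multiplexed GAL4-UAS reporter units driven by chimeric NR-GAL4 proteins, dosed for 24 h with 3 nM 6-alpha-fluorotestosterone present, and reporter mRNA quantified by RT-PCR and capillary electrophoresis versus DMSO.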
# [2] = tested on: frog Estrogen Receptor (ESR2), gene 100174814; assay: ATG_frER2_XSP1: Attagene TRANS-FACTORIAL Multi-Species (XSP1) HepG2 Assay for frog Estrogen Receptor (ESR2) (AID 2283774)
# How it was run: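 HepG2 cells transiently transfected with GAL4-UAS reporter units expressing chimeric frog ER-Gal4; 3 nM 6-alpha-fluorotestosterone present. After 24 h dosing, reporter mRNA quantified by RT-PCR and capillary electrophoresis; gain-of-signal fitted relative to DMSO.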
# [3] = ArunA_Migration_hNC: ArunA Biomedical's Oris Neural Crest (hNC) Cell Migration Assay (AID 2283755)
# How it was run: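 Human H9-derived neural crest stem cells, 60,000/well on Matrigel, 16 h at 37C, then 72 h chemical exposure after seeding-stopper removal. Migration into detection zone read as calcein-AM fluorescence (ex494/em517), relative to DMSO.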
# [4] = ArunA_NOG_NeuriteLength: ArunA Biomedical's Neurite Outgrowth (NOG) Assay for Neurite Length (AID 2283757)
# How it was run: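 Differentiated human H9-derived neurons were exposed for 48 h from seeding, then stained with Hoechst and βIII-tubulin. Automated high-content imaging gave total neurite length per valid neuron, counting processes >10 um. Loss of signal was scored versus DMSO.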
# [5] = biological target: Luciferin 4-monooxygenase (Photinus pyralis) (UniProt P08659); assay: CCTE_Simmons_QuantiLum_inhib_2: CCTE's Firefly Luciferase Inhibition Assay, Simmons Lab (AID 2283767);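 on AC50: potency for inhibitors that lower luciferase luminescence relative to DMSO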
# How it was run: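 Cell-free recombinant firefly luciferase (5 ng/well) in 200mM potassium phosphate with 1 mg/ml BSA, 30 min at 37C with 8 concentrations from 5 nM to 87.5 uM [final], 0.5% DMSO. Luminescence read after D-luciferin (150uM)/dATP (147uM) reagent injection, pH 7.8; triplicates.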
# [6] = tested on: chicken Androgen Receptor (AR), gene 422165; assay: ATG_chAR_XSP1: Attagene TRANS-FACTORIAL Multi-Species (XSP1) HepG2 Assay for chicken Androgen Receptor (AR) (AID 2283768)
# How it was run: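 HepG2 cells transiently transfected with multiplexed GAL4-UAS reporter units expressing chimeric chicken AR-Gal4; 3 nM 6-alpha-fluorotestosterone for partial AR stimulation; 24 h after dosing, reporter mRNA by RT-PCR and capillary electrophoresis, gain-of-signal versus DMSO.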
# [7] = tested on: zebrafish Androgen Receptor (AR), gene 100005148; assay: ATG_zfAR_XSP1: Attagene TRANS-FACTORIAL Multi-Species (XSP1) HepG2 Assay for zebrafish Androgen Receptor (AR) (AID 2283771)
# How it was run: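 HepG2 cells were transiently transfected with a zebrafish AR-GAL4 reporter system and partially stimulated with 3 nM 6-alpha-fluorotestosterone. Reporter mRNA was measured after 24 h dosing by RT-PCR with capillary electrophoresis, and gain-of-signal was fitted relative to DMSO.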
# [8] = tested on: zebrafish Estrogen Receptor (ESR2B), gene 317733; assay: ATG_zfER2b_XSP1: Attagene TRANS-FACTORIAL Multi-Species (XSP1) HepG2 Assay for zebrafish Estrogen Receptor (ESR2B) (AID 2283773)
# How it was run: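 HepG2 cells transiently transfected with GAL4-UAS reporter units for chimeric zebrafish ER2b-Gal4, with 3 nM 6-alpha-fluorotestosterone present; reporter mRNA measured 24 h after dosing by RT-PCR and capillary electrophoresis, gain versus DMSO.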
# Chain of Luciferin 4-monooxygenase (Photinus pyralis) (P08659 whole entry, looked up): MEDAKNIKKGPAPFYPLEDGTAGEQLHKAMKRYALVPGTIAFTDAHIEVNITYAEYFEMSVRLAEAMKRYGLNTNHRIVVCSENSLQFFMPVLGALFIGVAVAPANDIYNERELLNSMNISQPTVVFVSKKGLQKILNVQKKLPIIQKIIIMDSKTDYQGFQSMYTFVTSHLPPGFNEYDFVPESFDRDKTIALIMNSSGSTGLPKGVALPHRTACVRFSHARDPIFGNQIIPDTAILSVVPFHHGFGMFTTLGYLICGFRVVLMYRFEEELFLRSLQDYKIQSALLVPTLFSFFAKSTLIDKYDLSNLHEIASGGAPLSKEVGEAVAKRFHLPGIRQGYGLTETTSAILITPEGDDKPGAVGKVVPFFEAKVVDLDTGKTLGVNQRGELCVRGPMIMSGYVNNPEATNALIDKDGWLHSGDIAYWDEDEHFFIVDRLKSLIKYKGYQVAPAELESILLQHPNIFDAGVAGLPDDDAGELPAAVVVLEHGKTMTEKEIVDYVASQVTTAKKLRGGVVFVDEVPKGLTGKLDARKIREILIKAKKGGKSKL
# Chain of zebrafish Estrogen Receptor (ESR1), esr1 (gene 259252) (P57717 whole entry, looked up, the tested form may be a part): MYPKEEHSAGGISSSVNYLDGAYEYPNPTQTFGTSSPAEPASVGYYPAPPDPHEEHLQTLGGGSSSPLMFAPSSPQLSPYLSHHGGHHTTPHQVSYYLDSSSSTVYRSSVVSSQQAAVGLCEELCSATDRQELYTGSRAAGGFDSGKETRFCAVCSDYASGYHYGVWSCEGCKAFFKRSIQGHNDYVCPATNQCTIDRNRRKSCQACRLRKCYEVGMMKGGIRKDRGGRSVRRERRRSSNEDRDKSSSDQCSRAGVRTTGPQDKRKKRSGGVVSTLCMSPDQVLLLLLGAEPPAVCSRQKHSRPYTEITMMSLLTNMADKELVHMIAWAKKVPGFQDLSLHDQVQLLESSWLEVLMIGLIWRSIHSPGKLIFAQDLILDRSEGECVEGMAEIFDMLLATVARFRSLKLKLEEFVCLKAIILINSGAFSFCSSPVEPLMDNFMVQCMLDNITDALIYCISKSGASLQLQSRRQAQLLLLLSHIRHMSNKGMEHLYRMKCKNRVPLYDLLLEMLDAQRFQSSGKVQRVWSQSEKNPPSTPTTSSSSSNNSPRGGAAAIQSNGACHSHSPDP
smiles,measurement,setting,value
CC1(C)CCC(=Cc2ccc(Cl)cc2)C1(O)Cn1cncn1 (configuration not stated),outcome,[1],inactive
same,AC50,[2],56.6 µM (active)
COCc1cnc(C2=NC(C)(C(C)C)C(=O)N2)c(C(=O)O)c1 (configuration not stated),outcome,[3],inactive
same,outcome,[4],inactive
O=P(O)(O)CCCl,outcome,[5],inactive
Clc1nc(Cl)nc(Nc2ccccc2Cl)n1,AC50,[5],8.85 µM (active)
COP(=S)(OC)SCn1nnc2ccccc2c1=O,outcome,[5],inactive
COC(=O)NS(=O)(=O)c1ccc(N)cc1,AC50,[5],0.149 µM (active)
CCNP(=S)(OC)O/C(C)=C/C(=O)OC(C)C (configuration not stated),outcome,[5],inactive
CCOc1nc(C(Cl)(Cl)Cl)ns1,outcome,[5],inactive
Cc1cnc(C2=NC(C)(C(C)C)C(=O)N2)c(C(=O)O)c1 (configuration not stated),outcome,[5],inactive
CC(C)NC(=O)N1CC(=O)N(c2cc(Cl)cc(Cl)c2)C1=O,outcome,[6],inactive
same,outcome,[7],inactive
same,outcome,[1],inactive
same,AC50,[8],100 µM (active)
same,AC50,[2],100 µM (active)
CCN(CC)c1nc(C)cc(OP(=S)(OC)OC)n1,outcome,[5],inactive
